UHRF1 MBD2 ctr = human UHRF1 methylated DNA binding inhibitors. Q96T88. UHRF1 binding to methylated oligo, TR-FRET. inhibition, % at 4.4 µM. 370,000 tested, 0.75% active; in the data active means inhibition above about 21%;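 further: UHRF1 SRA domain binding a hemimethylated CpG hairpin DNA probe; 0% = median of test compound wells and 100% = reference inhibitor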
Target sequence (Q96T88 whole entry, looked up, the tested form may be a part): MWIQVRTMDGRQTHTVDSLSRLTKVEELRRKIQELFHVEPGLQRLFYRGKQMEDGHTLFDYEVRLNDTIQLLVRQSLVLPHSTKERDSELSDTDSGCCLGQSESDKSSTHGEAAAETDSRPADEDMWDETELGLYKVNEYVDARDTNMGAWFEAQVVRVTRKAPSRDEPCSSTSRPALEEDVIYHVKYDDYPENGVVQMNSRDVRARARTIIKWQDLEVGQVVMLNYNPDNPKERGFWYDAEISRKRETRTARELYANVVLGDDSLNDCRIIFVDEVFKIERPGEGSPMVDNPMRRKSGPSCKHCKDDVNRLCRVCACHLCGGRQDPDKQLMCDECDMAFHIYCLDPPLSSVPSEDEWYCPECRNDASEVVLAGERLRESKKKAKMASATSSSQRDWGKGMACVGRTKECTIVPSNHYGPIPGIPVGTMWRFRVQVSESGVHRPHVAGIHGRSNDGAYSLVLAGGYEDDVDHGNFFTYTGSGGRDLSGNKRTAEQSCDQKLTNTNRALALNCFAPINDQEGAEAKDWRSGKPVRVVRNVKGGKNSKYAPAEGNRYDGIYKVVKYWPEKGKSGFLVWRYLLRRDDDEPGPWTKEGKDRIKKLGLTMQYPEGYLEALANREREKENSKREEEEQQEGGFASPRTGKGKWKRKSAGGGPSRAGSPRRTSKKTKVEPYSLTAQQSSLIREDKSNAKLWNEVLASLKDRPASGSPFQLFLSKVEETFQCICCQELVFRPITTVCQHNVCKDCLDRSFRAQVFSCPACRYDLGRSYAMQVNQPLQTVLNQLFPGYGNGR
PLC-beta3 inh = PLC-beta3 (human) inhibition, primary screen; Q01970; Purified PLC-beta3, fluorogenic substrate, fluorescence; inhibition, % at 12.2 µM; 370,000 tested, 0.18% active; in the data active means inhibition above about 11%;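 further: 0% = median of compound wells on plate and 100% = full blocker control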
LEDGF integ inh = blocks HIV-1 LEDGF/p75-dependent DNA integration | inhibition, % at 3.7 µM | 370,000 tested, 0.64% active | TR-FRET IN-LEDGF/p75 DNA integration, Eu/Cy5;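 active means inhibition above the screen-wide mean plus 3 SD, cut at about 13% in these data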;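 further: signal is the Cy5 over europium emission ratio at 671 and 618 nm; 0% = plate median of compound wells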
PLCg1 inh = PLC-gamma1 (human) inhibition, primary screen; purified PLC-gamma1, fluorogenic substrate, fluorescence; inhibition, % at 12.2 µM; 370,000 tested, 0.84% active; in the data active means inhibition above about 9.5%
MBD2 inh = MBD2-methylated oligo binding inhibition. 370,000 tested, 0.31% active. inhibition, % at 4.4 µM. TR-FRET, MBD2 binding to methylated oligonucleotide. Q9UBB5; in the data active means inhibition above about 13%
IN multimer up = counter-screen for LEDGF/p75 integration inhibitors: HIV-1 integrase multimerization activators; shares compounds with LEDGF integ inh; TR-FRET HIV-1 integrase multimerization, biochemical; activation, % at 7.7 µM; 2,000 tested, 17% active; AID 1053131; in the data active means activation above about 8.9%
TRFRET interf = optically interferes with TR-FRET readout in LEDGF counter-screen; 2,000 tested, under 10 active; AID 1053135; shares compounds with LEDGF integ inh; inhibition, % at 7.7 µM; TR-FRET optical interference counterscreen, HIV-1 IN multimerization;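 active means inhibition above the mean over all tested compounds plus 3 SD, which no compound reached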;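 further: 0% = integrase with antibodies and DMSO and 100% = antibodies without integrase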
IN-LEDGF confirm = LEDGF/p75-dependent HIV-1 integration inhibition, confirmation. shares compounds with LEDGF integ inh. TR-FRET LEDGF/p75-dependent HIV-1 integration, biochemical. inhibition, % at 3.7 µM. 2,000 tested, 36% active; in the data active means inhibition above about 14%
Active calls of the source: *; i = inactive; nt = no result shown. This is a sample that favours compounds with a hit; in the whole collection about 2.4% have one here.

SMILES	UHRF1 MBD2 ctr	PLC-beta3 inh	LEDGF integ inh	PLCg1 inh	MBD2 inh	IN multimer up	TRFRET interf	IN-LEDGF confirm
COc1cc(NC(C)CCCN)c2ncccc2c1 (stereo not drawn)	3.0	-25.4	34.8*	-1.3	-11.6	1.6	-8.2	31.3*
CCOC(=O)c1nc2cc3n(c(CC(C)C)c-2c1C)CC(C)=C3C	-4.7	-264.7	-0.8	-190.6	-3.6	nt	nt	nt
CC(C)NC(=O)N[C@H]1C[C@@H]2O[C@H](CO)CC[C@@H]2O[C@@H]1CCc1ccc(-c2ccc(F)cc2)cc1	5.5	0.0	-1.7	1.3	1.1	nt	nt	nt
CCCCN1C(=O)C(=Nc2cccc3cnccc23)c2ccccc21	-4.4	-19.2	16.1*	-13.9	-16.8	1.2	-6.3	23.5*
O=C(CN1C(=O)NC(c2ccccc2)(c2ccccc2)C1=O)NCc1ccccc1	-1.1	-1.9	-2.0	2.3	-3.5	nt	nt	nt
CCC(=O)Nc1nnc(S(=O)(=O)N2CCCC2)s1	-0.8	-2.6	14.1*	-3.6	-2.0	-2.3	11.8	-4.0
COC(=O)[C@]12C[C@H](CC(=O)N3CCN(C(=O)C4CC4)CC3)C(=O)N(CCc3ccc(OC)c(OC)c3)C1=C[C@H](C1CCCC1)O[C@@H]2C	0.4	-3.6	-1.1	1.8	4.2	nt	nt	nt
Nc1cc(S(=O)(=O)N2CCCCC2)ccc1Oc1ccc(Cl)cc1	-1.4	6.0	40.0*	1.4	-2.5	-0.1	0.5	-2.8
O=C([C@@H]1C[C@H]1c1ccccc1)N1CC[C@H]2[C@H](CCCN2Cc2cc(F)cc(F)c2)C1	2.1	-0.3	-4.3	-2.4	0.8	nt	nt	nt
CCCCCn1nnnc1C1(C)Cn2nccc2C(=O)N1Cc1ccco1 (stereo not drawn)	0.0	2.5	-0.4	-0.2	-0.6	nt	nt	nt
OC(c1ccccc1)(c1ccccc1)C1CCN(CCCOc2cccc(Cl)c2)CC1	3.2	-2.4	-3.0	5.9	10.6	nt	nt	nt
N=C1/C(=C\c2coc3ccccc3c2=O)C(=O)N=C2SC(c3ccncc3)=NN12	-6.0	-181.1	25.4*	-116.2	-3.7	0.2	-1.2	61.6*
COc1cc2c(c(OC)c1)C(c1cccc(OC)c1OC)CC(=O)N2 (stereo not drawn)	-0.2	0.2	16.9*	-2.2	-0.6	-2.3	11.7	-2.0
O=C(Cn1cnc([N+](=O)[O-])n1)c1ccccc1	0.7	-6.8	-4.1	-4.1	2.6	nt	nt	nt
Oc1ccc(NCc2ccccc2OCc2ccccc2)cc1	-2.1	-72.3	14.2*	-59.7	-10.3	15.0*	-53.6	24.2*
O=C(NCc1ccccc1)C1Nc2ccc(OC(F)(F)F)cc2C2C=CCC12 (stereo not drawn)	-1.8	-27.6	22.1*	-22.6	-3.4	0.6	-2.2	-8.0
CCCC1CCC2(CCCN2CCOC(=O)Nc2ccccc2OC)CC1 (stereo not drawn)	-0.6	-2.4	4.0	-0.6	0.6	nt	nt	nt
C/C(=N\NC(=O)c1cc(-c2ccco2)nc2ccccc12)c1cccnc1	-2.4	i	63.7*	i	-2.9	1.1	-5.5	0.2
COc1ccc(CNCC#CC2=CCCCC2)c(OC)c1	-1.9	0.0	2.9	-2.1	-0.1	nt	nt	nt
COc1ccc(/C=N\NC(=O)CN2CCN(Cc3ccccc3)CC2)cc1OCc1ccccc1	-3.7	-1.2	2.4	-0.9	-0.6	nt	nt	nt
C/C(CC(=O)Nc1ccccn1)=N\NC(=O)c1ccccc1O	-5.3	-35.7	37.6*	-21.3	-5.5	0.7	-3.6	45.8*
Cc1nc2sc(C(c3ccco3)N3CCN(c4cccc(Cl)c4)CC3)c(O)n2n1 (stereo not drawn)	3.9	-29.8	20.5*	-9.8	3.8	-0.1	0.5	4.9
O=C(NC1CCCCC1)C(c1ccncc1)N(C(=O)c1csnn1)c1ccccc1F (stereo not drawn)	1.0	-6.6	-3.8	-2.8	1.9	nt	nt	nt
Cc1sc2nc(SCC(=O)c3ccc(O)c(O)c3)n(C)c(=O)c2c1C	11.7	-0.6	19.7*	-2.1	11.7	26.2*	-93.0	46.3*
COC(=O)C[C@H]1CC[C@H]2[C@H](COc3ccc(NS(=O)(=O)c4cccc(OC)c4)cc3C(=O)N2C)O1	-0.6	0.6	0.0	0.1	-3.3	nt	nt	nt
